We go through 9 compounds from PubChem BioAssay.

Activity calls are given as the source filed them. Unless noted, how the calls were made is not given here.

Assay [1] can be described thus: HepG2 liver cancer cell viability effects, profiling panel, resazurin fluorescence, 24 h, PK04 Diversity Set (AID 1172). Particulars: higher = more signal. On the technique in general: Alamar Blue is a resazurin reagent that responds to reducing activity.
Assay [2] can be described thus: basal S. cerevisiae growth modulation, no modifier, primary screen, OD600, strain BY4716, 24 h, basal condition (AID 1173). Particulars: OD600, 24 h, higher = more signal, called active from +8 up or from −8 down.
Assay [3] in a line: MM1S myeloma cell viability, profiling panel, resazurin fluorescence, basal, 24 h, PK04 Diversity Set (AID 1174). Particulars: higher = more signal, called active from +8 up or from −8 down.
Assay [4] concerns the target Dihydroorotate dehydrogenase (quinone), mitochondrial (Plasmodium falciparum (isolate 3D7)) (UniProt Q08210). Nature of the assay: PfDHODH enzyme inhibitors, primary screen, biochemical, C-terminal His tag, absorbance 600 nm (AID 1175).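 Further: recombinant parasite enzyme with a five histidine tag at its C terminus.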 Particulars: DCIP absorbance 600 nm, higher = more signal, called active from +8 up or from −8 down.
Assay [5] in a line: P. aeruginosa biofilm formation inhibitors, primary screen, strain PAO1, LB-PBS medium, absorbance 600 nm (AID 1176). Particulars: P. aeruginosa PAO1 growth/biofilm, A600, 12 h; higher = more signal.
Assay [6] can be described thus: S. cerevisiae RM11-1a growth modifiers, primary screen, strain RM11-1a, OD600, basal, 24 h (AID 1177).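 Further: cultures grown under basal conditions with no added stressor.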 Particulars: OD600, 24 h, higher = more signal, called active from +8 up or from −8 down.
Assay [7] is described as follows: E. coli acrAB mutant growth effects, primary screen, E. coli filamentation inducers, strain DRC39, OD650, 24 h (AID 1178).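 Further: growth measured as culture turbidity by optical density at 650 nm.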 Particulars: higher = more signal, called active from +8 up or from −8 down.
Assay [8] in a line: E. coli acrAB mutant growth effects, primary screen, E. coli filamentation inducers, strain DRC39, OD650, 48 h (AID 1179).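 Further: screen aims at cell division blockers that make cells filament.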 Particulars: E. coli DRC39 delta-acrAB growth, higher = more signal, called active from +8 up or from −8 down.
Assay [9] can be described thus: RPMI8226 myeloma cell viability, profiling panel, resazurin fluorescence, basal, 24 h, PK04 Diversity Set (AID 1180).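 Further: RPMI8826 multiple myeloma cell line at 5000 cells per well.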 Particulars: higher = more signal.
In assay [10] the target is E3 ubiquitin-protein ligase XIAP (Homo sapiens) (UniProt P98170). Nature of the assay: XIAP binders, primary screen, biophysical, small-molecule microarray, fluorescence 635 nm (AID 1181).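 Further: score merges 667 nm emission and signal to noise over triplicate slides.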 Particulars: small-molecule microarray binding, higher = more signal.
Sequence of E3 ubiquitin-protein ligase XIAP (Homo sapiens) (P98170 whole entry, looked up): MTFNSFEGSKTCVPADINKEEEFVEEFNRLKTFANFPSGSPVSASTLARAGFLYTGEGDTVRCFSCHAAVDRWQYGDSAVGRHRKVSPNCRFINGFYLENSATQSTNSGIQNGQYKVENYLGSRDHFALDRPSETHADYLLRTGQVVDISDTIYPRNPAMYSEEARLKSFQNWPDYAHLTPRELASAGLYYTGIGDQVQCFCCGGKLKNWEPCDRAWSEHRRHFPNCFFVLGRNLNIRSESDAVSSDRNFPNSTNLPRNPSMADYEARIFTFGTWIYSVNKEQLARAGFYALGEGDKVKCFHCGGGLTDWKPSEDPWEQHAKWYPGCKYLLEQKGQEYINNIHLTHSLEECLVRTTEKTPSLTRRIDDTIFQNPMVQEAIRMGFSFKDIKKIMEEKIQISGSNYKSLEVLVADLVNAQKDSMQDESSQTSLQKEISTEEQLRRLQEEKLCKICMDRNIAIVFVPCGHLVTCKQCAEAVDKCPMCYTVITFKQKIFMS
The test system of assay [11] is XIP peptide (Xip251-270) binding. Nature of the assay: small-molecule binders of XIP peptide, primary screen, biochemical, small-molecule microarray, fluorescence 635/667 nm, 0.1 µg/mL protein (AID 1182). Particulars: fluorescent protein binding, 635 nm, higher = more signal, called active from +8 up or from −8 down.
The subject of another assay is XIP peptide (Xip251-270). As to the kind of experiment: small-molecule binders of XIP peptide, primary screen, biochemical, small-molecule microarray, fluorescence 635/667 nm, 0.5 µg/mL protein (AID 1183). Particulars: small-molecule microarray binding, fluorescence 635 nm; higher = more signal.
Assay [12] can be described thus: Plasmodium falciparum growth inhibition, primary screen, strain 3D7, DAPI fluorescence, 100 nL (AID 1184).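 Further: parasites grown inside human red blood cells in medium with human serum.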 Particulars: P. falciparum 3D7 growth, 3 d, higher = more signal.
Assay [13] addresses Homeobox protein Hox-A13 (Mus musculus) (UniProt Q62424). Nature of the assay: inhibitors of HoxA13-DNA binding, primary screen, biochemical, fluorescence polarization, labeled oligonucleotide (AID 1185). Particulars: 15 min, higher = more signal, called active from +8 up or from −8 down.
A short description of assay [14]: inhibitors of hydroxyurea-induced Chk1 phosphorylation, primary screen, imaging, HeLa, phospho-Chk1 antibody, percent positive cells (AID 1186). Particulars: hydroxyurea-induced phospho-Chk1 immunofluorescence imaging, higher = more signal.
The nature of assay [15]: inhibitors of hydroxyurea-induced Chk1 phosphorylation, primary screen, imaging, HeLa, phospho-Chk1 nuclear intensity (AID 1187). Particulars: hydroxyurea-induced phospho-Chk1 immunofluorescence imaging, higher = more signal.

Sequence of Dihydroorotate dehydrogenase (quinone), mitochondrial (Plasmodium falciparum (isolate 3D7)) (Q08210 whole entry, looked up): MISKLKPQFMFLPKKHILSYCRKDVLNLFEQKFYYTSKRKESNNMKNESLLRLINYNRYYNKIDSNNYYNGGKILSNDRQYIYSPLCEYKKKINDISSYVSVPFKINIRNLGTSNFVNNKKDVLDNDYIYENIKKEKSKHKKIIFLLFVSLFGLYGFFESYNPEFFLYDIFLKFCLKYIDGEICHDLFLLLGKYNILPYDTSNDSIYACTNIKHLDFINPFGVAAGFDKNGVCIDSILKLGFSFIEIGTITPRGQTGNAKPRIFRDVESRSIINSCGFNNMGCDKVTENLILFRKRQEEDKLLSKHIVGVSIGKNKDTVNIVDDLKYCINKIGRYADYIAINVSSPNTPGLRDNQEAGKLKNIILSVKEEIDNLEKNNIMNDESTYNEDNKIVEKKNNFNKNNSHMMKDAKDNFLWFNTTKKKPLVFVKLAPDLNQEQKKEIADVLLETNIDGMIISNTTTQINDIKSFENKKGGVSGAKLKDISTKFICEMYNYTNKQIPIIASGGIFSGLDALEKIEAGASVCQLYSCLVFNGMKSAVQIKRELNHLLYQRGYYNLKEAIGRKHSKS
Sequence of Homeobox protein Hox-A13 (Mus musculus) (Q62424 whole entry, looked up): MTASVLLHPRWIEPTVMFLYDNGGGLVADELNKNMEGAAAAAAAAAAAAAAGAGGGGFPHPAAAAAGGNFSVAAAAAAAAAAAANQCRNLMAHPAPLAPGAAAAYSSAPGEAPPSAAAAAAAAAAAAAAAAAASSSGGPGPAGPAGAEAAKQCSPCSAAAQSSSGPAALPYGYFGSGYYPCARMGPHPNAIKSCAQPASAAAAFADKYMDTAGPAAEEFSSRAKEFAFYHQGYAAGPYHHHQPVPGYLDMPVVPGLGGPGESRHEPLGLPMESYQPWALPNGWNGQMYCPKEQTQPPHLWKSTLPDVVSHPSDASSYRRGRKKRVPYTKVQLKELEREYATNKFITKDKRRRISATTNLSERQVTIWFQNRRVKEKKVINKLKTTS

Consider `O=C(O)[C@H](Cc1ccccc1)n1cc(C2(O)CCCCC2)nn1`, for which the z-score in [1] was -0.466; in assay [2] it was -0.415 (inactive); in assay [3], -0.625 (inactive); in [5], 0.055 (inactive); in assay [6] it was -0.563 (inactive); in assay [7], -0.128 (inactive). Besides, the z-score in [8] is -0.477 (inactive); in assay [9], -0.88; in assay [12] it was 0.074; in assay [13], -1.04 (inactive); in assay [14], 0.402 (inactive); in [15], -0.535 (inactive). Moreover, the composite z-score is -1.6 (inactive) in assay [4], -0.0668 in assay [10], -0.0467 (inactive) in assay [11] and 0.0248 in the assay with XIP peptide (Xip251-270).

As to `CC(C)C[C@@H]1NC(=O)[C@@H]2C[C@H](C(=O)NCCCCCCNC(=O)CS)[C@H](c3cccc(OCCO)c3)N2C1=O`, the z-score in assay [1] is -0.889; in assay [2], 1.05 (inactive); in assay [3], -1.1 (inactive); in [5] it was 0.863 (inactive); in [6], 1.11 (inactive); in assay [7], -0.379 (inactive). In addition, the z-score is -0.881 (inactive) in [8]; -0.458 in assay [9]; -0.0654 in assay [12]; -3.13 (inactive) in assay [13]; -0.517 (inactive) in assay [14]; -0.358 (inactive) in assay [15]. The composite z-score in assay [4] is 0.283 (inactive); in assay [10], -0.122; in assay [11], 1.63 (inactive); with XIP peptide (Xip251-270), 0.839.

For `C[N+](C)(C)CCCC[C@@H]1NC(=O)[C@@H]2C[C@H](C(=O)NCc3ccc(F)cc3)[C@H](c3ccc(O)cc3)N2C1=O`, the z-score in assay [1] was -0.348; in [2], 0.628 (inactive); in assay [3] it was 0.0125 (inactive); in assay [5] it was 0.683 (inactive); in assay [6], 0.506 (inactive); in assay [7], 0.426 (inactive). Moreover, the z-score in [8] was 0.577 (inactive); in [9], 0.276; in [12], 0.269; in assay [13], -0.882 (inactive); in [14], 0.0551 (inactive); in assay [15] it was 0.0892 (inactive). The composite z-score in assay [4] is 0.0528 (inactive); in assay [10], 0.0223; in assay [11], 0.744 (inactive); in the assay with XIP peptide (Xip251-270) it was 0.0664.

For `CC(C)(C)N1CC=CC23O[C@@H]4/C=C\CCCOC(=O)C4[C@H]2C(=O)N(CCCO)[C@@H]3C1=O` (some centres undefined), the z-score was 0.0873 in assay [1]; 0.111 (inactive) in assay [2]; 0.0928 (inactive) in assay [3]; -0.236 (inactive) in assay [5]; -1.06 (inactive) in assay [6]; 0.0362 (inactive) in assay [7]. The z-score is -0.205 (inactive) in assay [8]; -0.0182 in assay [9]; 0.426 in assay [12]; -5.57 (inactive) in assay [13]; -0.0351 (inactive) in assay [14]; 0.0939 (inactive) in assay [15]. The composite z-score in assay [4] was -2.08 (inactive); in assay [10], -0.0626; in assay [11], -0.12 (inactive); with XIP peptide (Xip251-270) it was -0.774.

For the compound `CCCNC(=O)[C@@]1(c2ccc([N+](=O)[O-])cc2)CC(=O)N(C(C)C)[C@@H]1c1ccc(CO)cc1`, the z-score in assay [1] is 0.0889; in assay [2] it was -0.324 (inactive); in [3], -0.96 (inactive); in assay [5], 0.373 (inactive); in assay [6] it was -0.355 (inactive); in assay [7] it was 0.388 (inactive). For the same compound, the z-score in [8] was -0.508 (inactive); in assay [9] it was 0.123; in assay [12], -0.379; in assay [13], -2.6 (inactive); in assay [14], -0.102 (inactive); in assay [15] it was -0.105 (inactive). Also, the composite z-score was 0.0058 (inactive) in assay [4], 0.0692 in [10], 3.93 (inactive) in assay [11] and 0.228 with XIP peptide (Xip251-270).

With `CC1CC/C=C\[C@H]2OC34C=CCN(Cn5nnc6ccccc65)C(=O)[C@H]3N(CCCCCCO)C(=O)[C@@H]4C2C(=O)O1` (some centres undefined), the z-score is 0.535 in assay [1]; -0.705 (inactive) in assay [2]; 0.501 (inactive) in assay [3]; 0.137 (inactive) in assay [5]; 0.85 (inactive) in assay [6]; 0.816 (inactive) in assay [7]. The z-score in assay [8] was 0.703 (inactive); in [9], 1.16; in assay [12], 0.21; in assay [13], -3.02 (inactive); in assay [14] it was -0.481 (inactive); in [15] it was -0.521 (inactive). Further, the composite z-score in assay [4] was -0.374 (inactive); in assay [10] it was -0.244; in assay [11] it was 0.0152 (inactive); in the assay with XIP peptide (Xip251-270) it was 0.217.

As for `O=C1O[C@H](Cc2ccccc2)[C@@H]2[C@H]3C=CCCC=C3CN2[C@H]1Cc1ccc(O)cc1`, the z-score in assay [1] was 1.28; in [2], -2.92 (inactive); in [3], 0.303 (inactive); in [5] it was 0.118 (inactive); in assay [6] it was -0.0533 (inactive); in [7], 0.616 (inactive). The z-score is 0.746 (inactive) in assay [8]; -0.095 in [9]; -0.947 in assay [12]; -9.53 (active) in assay [13]; 0.167 (inactive) in assay [14]; -0.122 (inactive) in assay [15]. The composite z-score in assay [4] is -0.259 (inactive); in [10], 0.269; in assay [11], 0.127 (inactive); in the assay on XIP peptide (Xip251-270) it was -0.61.

In the case of `COc1ccc([Si](C)(C)[C@H]2[C@H](CC(=O)N3Cc4ccccc4C[C@H]3CO)O[C@@]3(C(=O)N(c4ccccc4)c4ccccc43)[C@@H]2C)cc1`, the z-score in assay [1] was 0.635; in assay [2], -1.89 (inactive); in assay [3], -2.45 (inactive); in [5], 0.0943 (inactive); in assay [6] it was 0.578 (inactive); in assay [7] it was 0.346 (inactive). Besides, the z-score in [8] is -0.288 (inactive); in assay [9], -2.1; in [12] it was -2.01; in assay [13], -5.4 (inactive); in [14], -0.447 (inactive); in assay [15] it was -0.786 (inactive). Also, the composite z-score in [4] was -1.05 (inactive); in assay [10], -0.209; in [11] it was 0.065 (inactive); in the assay on XIP peptide (Xip251-270) it was 0.765.

Take `CCCCCCc1nc(Cc2cc(OC)c(OC)c(OC)c2)cc2c1[Si](C(C)C)(C(C)C)O[C@H]2c1ccccc1`: the z-score in assay [1] is 0.915; in [2], 1.12 (inactive); in [3] it was -0.111 (inactive); in [5], 0.374 (inactive); in assay [6] it was 0.202 (inactive); in assay [7] it was -0.373 (inactive). Moreover, the z-score in assay [8] is -0.585 (inactive); in assay [9] it was -0.83; in assay [12], -2.34; in [13], -3.15 (inactive); in assay [14] it was 0.252 (inactive); in [15], -0.409 (inactive). Also, the composite z-score in assay [4] was 0.364 (inactive); in assay [10], -0.491; in assay [11], -0.0565 (inactive); in the assay on XIP peptide (Xip251-270), 0.103.
